# Reference: PubChem BioAssay AID1461 (National Center for Advancing Translational Sciences (NCATS), 2008)
# Out of some 220,000 compounds screened, about 2,300 (1%) were called active. Not shown: some 6% with an inconclusive outcome. This is one part of a sample in which actives are shown more often than they occur. Values without a mark were called inactive. The call rests on the fitted dose curve; in most records, active means well fitted inhibition curve with a large enough effect; inconclusive means small, poorly fitted or top-dose-only effect, or effect the other way; inactive means no such curve, though single readings can be large or run the other way.
# Biological target: Neuropeptide S receptor (Homo sapiens) (UniProt Q6W5P4)
# Sequence (Q6W5P4 whole entry, looked up): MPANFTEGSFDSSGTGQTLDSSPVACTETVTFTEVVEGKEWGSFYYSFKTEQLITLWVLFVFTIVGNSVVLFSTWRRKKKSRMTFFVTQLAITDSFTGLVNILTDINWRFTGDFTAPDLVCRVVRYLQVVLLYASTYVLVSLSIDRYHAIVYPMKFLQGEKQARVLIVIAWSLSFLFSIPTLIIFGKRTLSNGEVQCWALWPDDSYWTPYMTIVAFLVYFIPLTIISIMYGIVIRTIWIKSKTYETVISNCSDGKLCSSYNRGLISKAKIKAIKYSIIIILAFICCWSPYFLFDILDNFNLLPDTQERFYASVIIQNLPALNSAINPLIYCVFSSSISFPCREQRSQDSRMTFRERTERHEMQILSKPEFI
# Test: qHTS Assay for Antagonists of the Neuropeptide S Receptor: cAMP Signal Transduction; further: nearly all actives have a fitted effect of over 50% in size
# Details: CHO-NPSR cells, cAMP TR-FRET, antagonist mode; series mostly up to 38.3 µM; activity change, negative = inhibition: at the top concentration
# From the text: NIH Chemical Genomics Center [NCGC] NIH Molecular Libraries Probe Production centers Network [MLPCN] MLPCN Grant: X01-DA026210-01 Assay Submitter (PI): Heilig, Markus Alexander NCGC Assay Overview: Neuropeptide S receptor (NPSR), previously known as GPR154, is a recently de-orphanized G protein coupled receptor. Its endogenous ligand is the 20 amino acids peptide Neuropeptide S (NPS). […] NPS and its receptor are found in various tissues. Specifically they are highly expressed in brain areas that have been implicated in modulation of arousal, stress and anxiety. Central administration of NPS in mice produces an unusual profile of activity by inducing wakefulness and arousal, while at the same time suppressing anxiety. Therefore, NPSR may represent a novel drug target for the treatment of sleep and anxiety disorders. To identify NPSR antagonists, we developed a cell-based cAMP assay. NPS can stimulate the production of cAMP in Chinese hamster ovary cells stably expressing NPS receptor. This change in intracellular cAMP level can be detected by a homogeneous LANCE cAMP assay based on the TR-FRET (time resolved fluorescence resonance energy transfer) between a europium-labeled cAMP tracer complex and a cAMP-specific antibody labeled with Alexa Fluor 647. The europium-labeled cAMP tracer complex is formed by the tight interaction between Biotin-cAMP (b-cAMP) and streptavidin labeled with Europium-W8044 chelate (Eu-SA). Light pulse at 320 nm excites the europium of the cAMP tracer and the energy emitted is transferred to the Alexa molecule bound to the cAMP antibody, generating a TR-FRET signal at 665 nm. Residual energy from the europium will produce a light at 620 nm. The native unlabeled cAMP from cell lysates competes with the europium-cAMP tracer for antibody binding and reversely reduces the emission signal of Alexa by interrupting FRET between the two labeled molecules. Both emission signals from the FRET donor (620 nm) and the acceptor (665 nm) can be detected by a plate reader in the TRF mode. Expression of result in fluorescence ratio (665 nm/620 nm) helps to normalize differences due to cell density and reagent dispensing. This assay was successfully optimized to a 1536-well plate format.
# NCGC Assay Protocol Summary: A Chinese hamster ovary (CHO) cell line stably expressing the NPS receptor (CHO-NPSR) was obtained from Dr. Heilig lab at NIAAA and maintained in F-12 Kaighn's media (Invitrogen, Carlsbad, CA, 21127) supplemented with 10 % FBS, 100 units/ml penicillin, 100 ug/ml streptomycin and 250 ug/ml geneticin at 37C, 5% CO2 in a humidified atmosphere. Before the assay, aliquots of cells were frozen and stored at -135C. The assay was performed in 1536-well format. Data are reported for both the ratio of the two emission wavelengths, and also for the component 'donor' channel, Em2=620. Data were normalized to the controls for basal activity (DMSO only) and 100% inhibition (No NPS control). IC50 values were determined from concentration-response data modeled with the standard Hill equation. NPS 1536-well assay protocol: (1) Fresh or frozen CHO-NPSR cells were suspended in F-12 Kaighn's media supplemented with 10 % FBS, 100 units/ml penicillin and 100 ug/ml streptomycin. Cells were plated at 4 ul/well (1200 cells) to white, tissue culture treated 1536-well plates, and then cultured at 37C, 5 % CO2 for 16 to 30 hours. (2) Add 23 nl/well of compound in DMSO solution. The final titration for each compound was between 0.6 nM and 46 uM. (3) Add 1 ul of stimulation reagent (1X HBSS buffer, 5 mM HEPES, 0.1% BSA, 500 uM RO-201724 (Sigma-Aldrich, B8279), 1.5% Alexa 647-labeled anti-cAMP antibody (from Perkin Elmer), 100 nM NPS) (4) Incubation at 37C, 5 % CO2 for 60 min. (5) Add 1 ul/well detection reagent. Detection reagent was prepared by adding biotin labeled cAMP (4%), streptavidin labeled with Europium-W8044 chelate (1.33%) and TritonX-100 (1%) to detection buffer. […]
# On the % scale 0 is the no-effect control and ±100 the full control effect; potency means the concentration at half of the fitted maximal effect.
Compound,Potency,"activity change, negative = inhibition"
CCCCCCCCCCCCn1ccc(=N)cc1,6.31 µM (active),–
O=c1[nH]c(CN2CC=C(c3ccccc3)CC2)nc2scc(-c3cccs3)c12,–,25.8%
Fc1ccc(C2N3CCCN23)cc1 (stereo not given),–,28.7%
Cc1cccc(N2C(=O)NC(=O)/C(=C\c3cnn(-c4ccccc4)c3)C2=O)c1,10 µM (active),–
CNC(=O)Nc1ccc(C(O)(C(=O)OC)C(F)(F)F)cc1 (stereo not given),–,26.3%
O=C1CC(=O)N(Cc2ccccc2)C(=O)N1CCCCCCN1C(=O)CC(=O)N(Cc2ccccc2)C1=O,–,4.26%
CC(=O)Oc1ccccc1C(=O)Nc1ncc([N+](=O)[O-])s1,3.16 µM (active),–
C/C=C/CC1(CC)C(=O)NC(=S)NC1=O,–,-14.4%
CCOc1cccc(=NC2CCCCC2)c2c(C)[nH]c(C)c12,6.31 µM (active),–
CC(=O)Cc1ccc(OC(C)C)cc1,–,-24%
O=C1NC(=O)N(c2ccc(F)cc2)C(=O)/C1=C/c1ccc2c(c1)CCCN2Cc1ccccc1,–,-19.5%
COc1cccc(N2C(=O)NC(=O)/C(=C\c3ccc([N+](=O)[O-])s3)C2=O)c1,–,-36.3%
CCC(C)n1c(O)c(/C=N/Nc2nc3c(c(=O)n(C)c(=O)n3C)n2C)c(=O)[nH]c1=S (stereo not given),–,5.88%
COc1cccc(CN2CCCC(C(=O)c3ccccc3SC)C2)c1O (stereo not given),–,-42.8%
CC1C2Cn3c(nc4ccccc43)C1N(C)O2 (stereo not given),–,20.9%
CN(C)CC1CCCCC1=O (stereo not given),–,-18.5%
CC1=C2C(=O)C3C(CC=C4CC(OC5OC(O)C(O)C(O)C5CO)CCC43C)C2CCC12OC1CC(C)CNC1C2C (stereo not given),–,8.99%
COc1ccc(-n2c(O)c(C(C)=Nc3ccc4c(c3)CCC4)c(=O)[nH]c2=O)cc1,–,27.1%
O=c1[nH]c(=O)n(-c2ccc(F)cc2)c(O)c1C=NCCN1CCCCC1,–,-19.9%
CCN1CC2C3CCC(C)(O3)C2C1 (stereo not given),–,-11.5%
